sEH act: soluble epoxide hydrolase activators, primary screen, biochemical, human sEH. Bifunctional epoxide hydrolase 2 (Homo sapiens), P34913. purified human sEH enzymatic activity, activator screen. activation, % at 2 µM. 91,000 tested, 0.04% active; in the data active means activation above about 37%
CYP2C9 inh: blockers of cytochrome P450 2C9 activity – biochemical, luminescence, ADME assay, primary screen. P11712. inhibition, % at 5 µM. 96,000 tested, 20% active. AID 777, 2007. CYP2C9 Supersomes, luciferin-H conversion;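 active means blocking of liver enzyme CYP2C9 beyond about 50% at 5 µM, limit read from the data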
CYP2C19 inhib: blockers of cytochrome P450 2C19 activity – biochemical, luminescence, ADME assay, primary screen. 96,000 tested, 21% active. AID 778, 2007. inhibition, % at 5 µM. P33261. CYP2C19 Supersomes, luciferin-H EGE luminescence, 30 min;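 active means CYP2C19 inhibition above a set limit at 5 µM in the primary screen, cut at about 50% in these data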;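 further: plate controls were negative control wells for no effect and 2.5 mM tranylcypromine positive control for full effect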
Target sequence (P33261 whole entry, looked up): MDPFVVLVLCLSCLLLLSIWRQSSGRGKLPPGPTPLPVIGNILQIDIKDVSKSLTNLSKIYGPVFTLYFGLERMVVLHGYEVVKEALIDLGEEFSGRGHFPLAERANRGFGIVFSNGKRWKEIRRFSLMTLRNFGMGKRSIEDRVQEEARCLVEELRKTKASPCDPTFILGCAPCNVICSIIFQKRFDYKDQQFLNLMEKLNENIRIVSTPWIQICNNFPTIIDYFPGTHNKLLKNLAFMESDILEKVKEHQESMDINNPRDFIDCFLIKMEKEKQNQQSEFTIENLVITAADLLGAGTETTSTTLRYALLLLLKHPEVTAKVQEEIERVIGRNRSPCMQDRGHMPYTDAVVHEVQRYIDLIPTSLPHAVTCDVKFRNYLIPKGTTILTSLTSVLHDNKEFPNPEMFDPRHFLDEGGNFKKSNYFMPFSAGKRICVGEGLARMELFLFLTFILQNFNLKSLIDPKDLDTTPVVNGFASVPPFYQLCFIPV
CYP2C19 activ: human CYP2C19 activators, primary screen, biochemical, luminescence; activation factor at 5 µM; Cytochrome P450 2C19 (Homo sapiens), P33261; recombinant CYP2C19, luciferin-H EGE luminescence; active compounds read high; 0 = fully inhibited enzyme, 1 = untreated enzyme; 96,000 tested, under 10 active;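 active means activation factor of at least 2 at 5 µM in the primary screen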;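 further: 0 = wells with 2.5 mM tranylcypromine and 1 = vehicle-only wells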
CYP2C9 act: human CYP2C9 activators, primary screen, biochemical, luminescence; Cytochrome P450 2C9 (Homo sapiens), P11712; recombinant CYP2C9, luciferin-H conversion; active compounds read high; factor 1 = untreated enzyme, 0 = blocked; activation factor at 5 µM; 96,000 tested, 1.4% active;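 active means activation factor of 2 or more for CYP2C9 at a 5 µM dose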;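 further: 0 = sulfaphenazole-blocked wells and 1 = vehicle-only wells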
sEH inh: soluble epoxide hydrolase inhibitors, primary screen, biochemical, human sEH. inhibition, % at 2 µM. AID 707, 2007. 91,000 tested, 0.34% active. recombinant human sEH enzymatic activity assay; in the data active means inhibition above about 80%
Starred values were filed as active, the others as inactive; . = no result given. Rows were chosen to be rich in hits. Some 27% of all compounds tested hit in one or more screens of this group.

SMILES	sEH act	CYP2C9 inh	CYP2C19 inhib	CYP2C19 activ	CYP2C9 act	sEH inh
CC(C)CN(C(=O)CSc1nnc2c(Cl)cc(C(F)(F)F)cn12)C1CCS(=O)(=O)C1 (stereo not drawn)	-5	-17	5	0.9	1.2	6
O=C(COC(=O)c1ccc(Br)o1)Nc1cccc(S(=O)(=O)N2CCCCCC2)c1	6	92*	96*	0	0.1	-4
Cc1cccc(NS(=O)(=O)c2cc(C(=O)N3CCc4ccccc4C3)ccc2Cl)c1C	-9	58*	36	0.6	0.4	11
Cc1ccc(SCC(=O)NCCN2C(=O)CSC2=O)c(C)c1	-16	.	.	.	.	19
CCCCCCS(=O)[C@H]1CS(=O)(=O)C[C@@H]1S(=O)CCCCCC (stereo partly drawn)	2	7	4	1	0.9	-4
COc1cc(-c2nnc(CSc3nnc4nc(C)cc(C)n34)o2)cc(OC)c1OC	4	9	10	0.9	0.9	-7
CN(Cc1nc(-c2ccncc2)no1)S(=O)(=O)c1ccccc1	8	72*	99*	0	0.3	-14
CCn1c(SCc2ccc(C(=O)Nc3nccs3)cc2)nnc1-c1ccc(NC(C)=O)cc1	4	85*	42	0.6	0.2	-4
O=C(COc1cccc2ccccc12)NNC(=O)C1CCCO1 (stereo not drawn)	1	-86	11	0.9	1.9	1
c1cncc(-c2csc(NCc3ccco3)n2)c1	-6	74*	86*	0.1	0.3	6
COC(=O)c1c(C)[nH]c(C)c1-c1ccc(C)cc1	20	38	82*	0.2	0.6	-27
CCN(CC)c1ccc(CN2CCCCCC2)cc1	6	-7	-7	1.1	1.1	-3
Cc1ccc(N(CC(=O)N2CC(=O)Nc3ccccc32)S(=O)(=O)c2ccc3c(c2)OCCO3)cc1	-2	.	.	.	.	1
COc1ccccc1OCCn1c(CO)nc2ccccc21	.	18	56*	0.4	0.8	.
O=C(NCCCn1ccnc1)C1CC2CCC1C2 (stereo not drawn)	0	74*	98*	0	0.3	1
CC(C)c1ccc(CNC(=O)CSCC(=O)Nc2ccc3ccccc3c2)cc1	9	4	-9	1.1	1	-11
CCC(OC(=O)c1cccs1)C(=O)NCc1ccco1 (stereo not drawn)	8	44	83*	0.2	0.6	-9
CCCCn1nc2cc(C(=O)NCC34CC5CC(CC(C5)C3)C4)ccc2c1OC	-10	21	26	0.7	0.8	13
Cc1nc2ccc(N3C(=O)CCC3=O)cc2[nH]1	0	-10	-14	1.1	1.1	-2
COC(=O)c1cc(-c2ccc(Br)cc2)n[nH]1	-17	17	69*	0.3	0.8	18
CC(C)C(=O)Nc1ncc(C(F)(F)F)cc1Cl	-2	7	-8	1.1	0.9	5
S=C(c1ccc(-c2ccccc2Cl)o1)N1CCOCC1	.	-55	44	0.6	1.5	.
CS(=O)(=O)N1CCN(c2ccccc2NC(=O)c2ccco2)CC1	9	11	16	0.8	0.9	-9
CN(C)CCCN1C(=O)C(=O)/C(=C(/O)c2ccc3c(c2)OCO3)C1c1cccnc1 (stereo not drawn)	11	.	.	.	.	-10
COc1cc2c(cc1OC)CN(C(C)C(=O)Nc1ccc(NC(C)=O)cc1)CC2 (stereo not drawn)	-20	31	18	0.8	0.7	22
O=C(CN(C(=O)Cn1nnc(-c2cccs2)n1)c1ccc2c(c1)OCCO2)NCC1CCCO1 (stereo not drawn)	-2	88*	33	0.7	0.1	5
COCCn1c(-c2ccsc2)nc2c1c(=O)[nH]c(=O)n2CC(C)C	8	-7	55*	0.4	1.1	-10
O=S(=O)(Nc1cccc(C(F)(F)F)c1)c1cnc[nH]1	.	100*	98*	0	0	.
O=C(c1cnc2n(c1=O)CCS2)N1CCN(C(c2ccccc2)c2ccc(Cl)cc2)CC1 (stereo not drawn)	11	44	62*	0.4	0.6	-9

Screens from PubChem BioAssay.
